Records with an inconclusive call do not appear. Active and inactive are the calls of the source. Unless noted, calls come from the whole dose curve.
Experiments:
[1] = Nuclear factor erythroid 2-related factor 2/antioxidant responsive element (Nrf2/ARE) small molecule agonists: qHTS cell viability counter screen in human keratinocytes (AID 1919968; active = well fitted curve in the direction sought with a large enough effect in the repeat runs; an effect the other way counts as inactive or inconclusive; note: nearly all actives have a fitted effect of over 55% in size)
In short: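 Measured as CellTiter-Fluor fluorescence, this readout tracks cytotoxicity in the same wells as the ARE-luciferase screen. HaCaT reporter cells (1,500/well) received compounds after a 5 h pre-incubation and were exposed for 23 h.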

[2] = Nuclear factor erythroid 2-related factor 2/antioxidant responsive element (Nrf2/ARE) small molecule agonists: luciferase reporter gene qHTS assay in human keratinocytes (AID 1919969); note: nearly all actives have a fitted effect of over 35% in size
[3] = molecular target: Gonadotropin-releasing hormone receptor (Homo sapiens) (UniProt P30968); assay: Human gonadotropin-releasing hormone receptor (GnRHR) small molecule agonists, calcium flux assay in GnRHR-HEK293 cells (AID 1920063); note: nearly all actives have a fitted effect of over 35% in size
In short: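 Fluorescence kinetics (480 nm excitation, 540 nm emission; 3 min, 1 s steps) report calcium mobilisation in human GnRHR-HEK293 cells in agonist mode. Dye incubation: 1 h, 37 C.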

[4] = molecular target: KiSS-1 receptor (Homo sapiens) (UniProt Q969F8); assay: Human kisspeptin (KISS1R) small molecule agonists, calcium flux assay in KISS1R-HEK293 cells (AID 1920064; active = well fitted curve in the direction sought with a large enough effect in the repeat runs; an effect the other way counts as inactive or inconclusive)
In short: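 Measures KISS1R agonism through calcium-sensitive dye fluorescence in stably transfected HEK293 cells, read for 3 min after pin-tool compound delivery; 15-point titrations in triplicate.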

[5] = G protein-coupled receptor (GPCR) small molecule agonists, calcium flux assay: HEK293 wild type cell line counter screen (AID 1920065)
In short: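 Readout: fluorescence at 480 nm excitation/540 nm emission, sampled at 1 s intervals for 3 min. Cells had been cultured 18 h, then dye-loaded 1 h at 37 C before compound or ATP addition.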

[6] = p53 small molecule agonists, cell-based qHTS assay with human liver microsomes (AID 1963577);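 note: p53 response element beta-lactamase reporter cells with liver microsomes plus NADPH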
In short: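 16 h, 37 C exposure of p53RE-bla cells to compounds with human liver microsomes and NADPH (0.5 mg/mL final each); detection via LiveBLAzer mixture, 2 h dark at room temperature.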

[7] = p53 small molecule agonists, cell-based qHTS assay with rat liver microsomes (AID 1963578)
In short: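 With rat liver microsomes and NADPH present (0.5 mg/mL final each), p53RE-bla cells are treated with compound for 16 h at 37 C. LiveBLAzer detection mixture is then applied for 2 h at room temperature in the dark.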

[8] = p53 small molecule agonists, cell-based qHTS assay with human liver microsomes: qHTS cell viability counter screen (AID 1963579); note: nearly all actives have a fitted effect of over 45% in size
In short: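 In this multiplexed counter screen, the reporter plates were subsequently treated with CellTiter-Glo so that cell viability, reflected by luminescence, could be recorded for p53RE-bla cells dosed 16 h with compounds under microsomal activation (HLM and NADPH).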

[9] = p53 small molecule agonists, cell-based qHTS assay with rat liver microsomes: qHTS cell viability counter screen (AID 1963580); note: nearly all actives have a fitted effect of over 45% in size
In short: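 In HCT-116 cells carrying a p53 response element-bla reporter, compounds were metabolically activated in situ by rat liver microsomes with NADPH over 16 h. Cell ATP content then served as the cytotoxicity measure.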

[10] = p53 small molecule agonists, cell-based qHTS assay: qHTS cell viability counter screen (AID 1963581); note: nearly all actives have a fitted effect of over 45% in size
In short: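 In the same plates used for the p53 bla reporter, HCT-116 cells given compounds for 16 h at 37 C received CellTiter-Glo; luminescence was recorded 30 min later at room temperature.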

[11] = p53 small molecule agonists, cell-based qHTS assay (AID 1963582; active = well fitted activation curve with a large enough effect in the signal ratio in the repeat runs, not every such curve was filed as active; the % refers to the signal ratio)
In short: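 Compounds are pin-transferred in DMSO onto p53RE-bla cells and incubated 16 h at 37 C. The B/G FRET beta-lactamase substrate is then applied for 2 h at RT and fluorescence recorded.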

[12] = molecular target: 5-hydroxytryptamine receptor 2A (Homo sapiens) (UniProt P28223); assay: 5-hydroxytryptamine receptor 2A (HTR2A) small molecule antagonists, cell-based qHTS assay (AID 1963586); note: nearly all actives have a fitted effect of over 45% in size
In short: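 Antagonist-mode intracellular calcium assay: DOI (4 nM) added after 5 min compound pre-incubation at room temperature to dye-loaded HTR2A-CHO cells. Fluorescence followed for 3 min, sampled every second.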

[13] = molecular target: 5-hydroxytryptamine receptor 2A (Homo sapiens) (UniProt P28223); assay: 5-hydroxytryptamine receptor 2A (HTR2A) small molecule agonists, cell-based qHTS assay (AID 1963587); note: nearly all actives have a fitted effect of over 30% in size
In short: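 HTR2A-CHO cells, plated 18 h at 37 C/5% CO2, dye-loaded 1 h at 37 C; compounds in DMSO added by pin tool (agonist mode). Intracellular calcium flux read as kinetic fluorescence on FDSS over 2 min at 1 s intervals.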

[14] = molecular target: Muscarinic acetylcholine receptor M1 (Homo sapiens) (UniProt P11229); assay: Cholinergic receptor muscarinic 1 (CHRM1) small molecule antagonists, cell-based qHTS assay (AID 1963588); note: nearly all actives have a fitted effect of over 40% in size
In short: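 CHRM1-CHO calcium-flux assay, antagonist mode. Cells were seeded 18 h, dye-loaded 1 h at 37 C and given compound for 5 min at RT, then acetylcholine was added at 50nM. FDSS fluorescence was read 3 min; 15 concentrations, three runs.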

[15] = molecular target: Muscarinic acetylcholine receptor M1 (Homo sapiens) (UniProt P11229); assay: Cholinergic receptor muscarinic 1 (CHRM1) small molecule agonists, cell-based qHTS assay (AID 1963589); note: nearly all actives have a fitted effect of over 35% in size
In short: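 Each compound was tested at 15 concentrations across three independent runs on dye-loaded CHO cells stably expressing human CHRM1, reading intracellular calcium fluorescence kinetically at 1 sec intervals.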

[16] = cAMP Responsive Elements (CRE) small molecule agonists, cell-based qHTS assay (AID 1963590)
In short: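 Cell line: CRE-bla HEK 293T; medium DMEM/10% dialyzed FBS/0.1 mM NEAA/1 mM pyruvate/25 mM HEPES; 3 h compound exposure; beta-lactamase FRET readout after 2 h substrate loading at RT.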

[17] = cAMP Responsive Elements (CRE) small molecule antagonists, cell-based qHTS assay (AID 1963591; active = well fitted inhibition curve with a large enough effect in the signal ratio in the repeat runs, not every such curve was filed as active; the % refers to the signal ratio)
In short: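 Inhibition of NKH477-driven (0.25 uM final) CRE-beta-lactamase signal in HEK293T cells, 3 h compound exposure at 37 °C, detected by FRET substrate fluorescence.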

[18] = molecular target: Beta-2 adrenergic receptor (Homo sapiens) (UniProt P07550); assay: Adrenergic beta2 receptor (ADRB2) small molecule antagonists, cell-based qHTS assay (AID 1963592); note: series mostly up to about 92 µM; nearly all actives have a fitted effect of over 50% in size
In short: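 Cells (CHO, stable ADRB2 overexpression) incubated 18-20hr at 37C; compounds added from DMSO; agonist mix (1nM isoproterenol, 100uM IBMX, 25uM Ro-20-1724) added; 0.5hr RT; d2-cAMP and anti-cAMP-cryptate added; 1hr RT; 665/615 nm read.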

[19] = molecular target: D(2) dopamine receptor (Homo sapiens) (UniProt P14416); assay: Dopamine D2 receptor (DRD2) small molecule agonists, cell-based qHTS assay (AID 1963594); note: nearly all actives have a fitted effect of over 35% in size
In short: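 HEK293 cells stably expressing DRD2 were cultured 24 h at 37 C, then given Ro20-1724 (0.1 mM final) and compounds for 10 min at room temperature. NKH477 (200nM) was then added for 30 min. cAMP was read by HTRF.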

[20] = molecular target: D(2) dopamine receptor (Homo sapiens) (UniProt P14416); assay: Dopamine D2 receptor (DRD2) small molecule antagonists, cell-based qHTS assay (AID 1963595; active = well fitted inhibition curve with a large enough effect in the signal ratio in the repeat runs, with a control signal flat; the % refers to the signal ratio)
In short: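 Readout: HTRF cAMP, cAMP-d2 competing with cellular cAMP for anti-cAMP cryptate, read after 1 h. Cells: DRD2-HEK293. Conditions: 0.1 mM Ro20-1724, 12 nM quinpirole, 200 nM NKH477, 30 min RT.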

Measured: Potency

Sequence of Gonadotropin-releasing hormone receptor (Homo sapiens) (P30968 whole entry, looked up): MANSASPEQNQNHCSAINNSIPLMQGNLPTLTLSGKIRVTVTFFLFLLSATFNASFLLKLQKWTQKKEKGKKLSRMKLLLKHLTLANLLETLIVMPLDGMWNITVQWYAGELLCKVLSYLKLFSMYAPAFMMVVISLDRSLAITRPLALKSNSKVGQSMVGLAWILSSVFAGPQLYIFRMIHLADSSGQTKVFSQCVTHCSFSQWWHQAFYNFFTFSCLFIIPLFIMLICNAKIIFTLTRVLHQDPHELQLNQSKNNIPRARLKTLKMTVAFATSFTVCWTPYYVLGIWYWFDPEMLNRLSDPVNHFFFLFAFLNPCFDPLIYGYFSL
Sequence of Beta-2 adrenergic receptor (Homo sapiens) (P07550 whole entry, looked up): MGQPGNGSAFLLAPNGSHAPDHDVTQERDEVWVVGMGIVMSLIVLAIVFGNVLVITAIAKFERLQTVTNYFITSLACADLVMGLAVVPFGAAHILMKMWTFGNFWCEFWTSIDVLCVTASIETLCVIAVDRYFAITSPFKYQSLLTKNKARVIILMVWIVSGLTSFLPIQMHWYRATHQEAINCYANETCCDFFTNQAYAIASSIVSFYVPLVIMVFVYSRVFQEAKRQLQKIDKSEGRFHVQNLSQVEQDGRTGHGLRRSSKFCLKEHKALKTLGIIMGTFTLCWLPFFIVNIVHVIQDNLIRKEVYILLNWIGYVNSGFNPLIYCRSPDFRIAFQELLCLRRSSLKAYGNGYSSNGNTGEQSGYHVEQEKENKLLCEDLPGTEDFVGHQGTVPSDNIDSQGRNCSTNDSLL
Sequence of D(2) dopamine receptor (Homo sapiens) (P14416 whole entry, looked up): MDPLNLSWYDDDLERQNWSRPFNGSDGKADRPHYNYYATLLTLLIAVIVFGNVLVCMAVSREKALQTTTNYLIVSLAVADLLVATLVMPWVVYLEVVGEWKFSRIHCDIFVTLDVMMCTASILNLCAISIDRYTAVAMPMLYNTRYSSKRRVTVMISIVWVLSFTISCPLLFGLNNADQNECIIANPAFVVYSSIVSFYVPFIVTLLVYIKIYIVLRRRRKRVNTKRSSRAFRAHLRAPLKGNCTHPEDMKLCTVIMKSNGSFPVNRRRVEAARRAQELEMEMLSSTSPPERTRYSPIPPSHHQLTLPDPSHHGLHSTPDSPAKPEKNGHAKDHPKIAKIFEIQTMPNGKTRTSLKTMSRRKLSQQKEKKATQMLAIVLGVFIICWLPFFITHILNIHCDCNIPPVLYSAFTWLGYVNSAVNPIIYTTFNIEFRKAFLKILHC
Sequence of Muscarinic acetylcholine receptor M1 (Homo sapiens) (P11229 whole entry, looked up): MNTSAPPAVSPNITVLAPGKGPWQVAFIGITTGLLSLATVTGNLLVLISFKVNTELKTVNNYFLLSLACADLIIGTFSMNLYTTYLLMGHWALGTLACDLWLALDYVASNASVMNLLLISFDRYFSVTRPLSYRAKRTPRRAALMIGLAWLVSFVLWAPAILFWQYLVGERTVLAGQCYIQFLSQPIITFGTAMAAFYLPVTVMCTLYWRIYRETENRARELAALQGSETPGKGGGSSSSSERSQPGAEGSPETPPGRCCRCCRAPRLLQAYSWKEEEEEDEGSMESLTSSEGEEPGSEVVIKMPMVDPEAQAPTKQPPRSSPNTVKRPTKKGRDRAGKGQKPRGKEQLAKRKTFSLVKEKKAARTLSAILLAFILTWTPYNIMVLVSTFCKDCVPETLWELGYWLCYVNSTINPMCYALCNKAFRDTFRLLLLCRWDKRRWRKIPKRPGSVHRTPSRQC
Sequence of KiSS-1 receptor (Homo sapiens) (Q969F8 whole entry, looked up): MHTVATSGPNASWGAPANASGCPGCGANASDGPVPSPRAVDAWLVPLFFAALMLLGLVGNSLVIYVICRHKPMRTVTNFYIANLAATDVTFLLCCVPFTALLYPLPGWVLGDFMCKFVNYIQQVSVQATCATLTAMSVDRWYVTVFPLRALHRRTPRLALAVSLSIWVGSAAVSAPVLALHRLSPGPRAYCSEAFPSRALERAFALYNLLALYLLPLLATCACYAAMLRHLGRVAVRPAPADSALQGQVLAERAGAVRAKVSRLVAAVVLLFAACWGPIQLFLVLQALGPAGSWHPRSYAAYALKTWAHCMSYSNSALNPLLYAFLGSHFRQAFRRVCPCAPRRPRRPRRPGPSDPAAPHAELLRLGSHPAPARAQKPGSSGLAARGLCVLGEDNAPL
Sequence of 5-hydroxytryptamine receptor 2A (Homo sapiens) (P28223 whole entry, looked up): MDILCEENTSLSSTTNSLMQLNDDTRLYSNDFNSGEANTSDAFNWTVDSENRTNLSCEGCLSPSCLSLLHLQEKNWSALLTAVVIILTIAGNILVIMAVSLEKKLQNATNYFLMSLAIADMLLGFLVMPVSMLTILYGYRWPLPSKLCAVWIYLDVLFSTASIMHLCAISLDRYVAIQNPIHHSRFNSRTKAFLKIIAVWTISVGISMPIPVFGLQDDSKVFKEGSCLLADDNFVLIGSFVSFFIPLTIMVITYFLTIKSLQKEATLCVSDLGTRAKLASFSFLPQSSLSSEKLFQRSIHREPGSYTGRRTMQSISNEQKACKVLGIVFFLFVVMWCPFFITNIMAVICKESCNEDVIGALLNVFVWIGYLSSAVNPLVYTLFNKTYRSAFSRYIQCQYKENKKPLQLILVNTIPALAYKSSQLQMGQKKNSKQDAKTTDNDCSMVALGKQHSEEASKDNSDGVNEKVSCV

O=C(CN1CCN(Cc2ccc3c(c2)OCO3)CC1)N1c2ccccc2Sc2ccccc21
inactive: all assays above

OCC(CO)(CO)COCC(CO)(CO)CO
inactive: all assays above

Nc1cc(C(=O)O)c(O)c(S(=O)(=O)O)c1
inactive: all assays above

CC(C)(C)OC(=O)N1C[C@@H](F)C[C@H]1C(=O)O
inactive: all assays above

CC1CCC(C(C)CS)CC1S (centres undefined)
inactive: all assays above

C[C@H](CCC(=O)NCC(=O)O)[C@H]1CC[C@H]2[C@@H]3[C@H](O)C[C@@H]4C[C@H](O)CC[C@]4(C)[C@H]3C[C@H](O)[C@]12C
inactive: all assays above

Oc1ccc2c(c1)CCC2
not listed: [20]
inactive: all other assays above

Reference: PubChem BioAssay (Tox21)
